Measured values taken from PubChem BioAssay (NCATS).
Inconclusive results are not listed. Values without a mark were called inactive. The source made the active and inactive calls. Calls follow the shape of the dose curve; as a rule, active = well fitted inhibition curve with a large enough effect; inconclusive = small, poorly fitted or top-dose-only effect; inactive = no such curve, though single readings can be large or run the other way.

What follows are molecules tested against Cytochrome P450 2C9 (Homo sapiens) (UniProt P11712) (assay: qHTS Assay for Inhibitors and Substrates of Cytochrome P450 2C9 (AID 883; also: nearly all actives have a fitted effect of over 60% in size)). Conditions: recombinant CYP2C9, luciferin-H luminescence, 60 min; series mostly up to 11.4 µM; activity change, negative = inhibition: at the top concentration.
Chain of Cytochrome P450 2C9 (Homo sapiens) (P11712 whole entry, looked up): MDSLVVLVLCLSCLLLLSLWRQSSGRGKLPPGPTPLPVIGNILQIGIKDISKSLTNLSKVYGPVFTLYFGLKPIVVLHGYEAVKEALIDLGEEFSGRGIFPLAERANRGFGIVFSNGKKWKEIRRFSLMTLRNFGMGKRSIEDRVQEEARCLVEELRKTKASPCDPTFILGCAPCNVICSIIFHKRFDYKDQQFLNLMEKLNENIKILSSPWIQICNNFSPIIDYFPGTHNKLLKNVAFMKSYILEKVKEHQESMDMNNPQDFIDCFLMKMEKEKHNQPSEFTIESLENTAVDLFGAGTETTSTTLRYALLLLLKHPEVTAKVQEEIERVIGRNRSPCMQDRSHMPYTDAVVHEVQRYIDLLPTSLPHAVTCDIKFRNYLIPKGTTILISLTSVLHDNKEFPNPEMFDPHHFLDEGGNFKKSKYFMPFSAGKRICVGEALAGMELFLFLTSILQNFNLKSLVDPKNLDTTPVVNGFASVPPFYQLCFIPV
How it was run: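 Human CYP2C9 (10nM) hydroxylated Luciferin-H (100uM, at its KM) to luciferin in 25mM KPO4. Compound was preincubated 10 min at 37C, then NADPH regeneration started a 60 min reaction at 37C. Luminescence was read after detection reagent, normalized to 57uM sulphaphenazole.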
% is scaled to controls: 0 for no effect and ±100 for the full control effect; potency is read from the fitted curve at half-maximal effect.

SMILES	Potency	activity change, negative = inhibition [%]
ClC(=Nc1cccc2ccccc12)N(c1ccccc1)c1ccccc1	3.16 µM (active)	
O=C1c2ccccc2C(O)(O)[C@@]1(O)[C@]1(O)C(=O)c2ccccc2C1(O)O		4.77
c1ccc2cc(NCNc3ccc4ccccc4c3)ccc2c1	3.98 µM (active)	
N#Cc1c(NC(=O)C(F)(F)F)sc2c3c(=O)c4ccccc4c(=O)c=3oc3ccccc3c12	0.0501 µM (active)	
O=[N+]([O-])c1ccc(S(=O)(=O)Cc2ccccc2)c2nonc12	0.316 µM (active)	
Nc1nc(Sc2ccc([N+](=O)[O-])c3nonc23)c2[nH]cnc2n1	3.16 µM (active)	

These molecules were tested against Cytochrome P450 3A4 (Homo sapiens) (UniProt P08684) (assay: qHTS Assay for Inhibitors and Substrates of Cytochrome P450 3A4 (AID 884; also: nearly all actives have a fitted effect of over 50% in size)). Conditions: recombinant CYP3A4, Luciferin-PPXE luminescence; series mostly up to 57.1 µM; activity change, negative = inhibition: at the top concentration.
Chain of Cytochrome P450 3A4 (Homo sapiens) (P08684 whole entry, looked up): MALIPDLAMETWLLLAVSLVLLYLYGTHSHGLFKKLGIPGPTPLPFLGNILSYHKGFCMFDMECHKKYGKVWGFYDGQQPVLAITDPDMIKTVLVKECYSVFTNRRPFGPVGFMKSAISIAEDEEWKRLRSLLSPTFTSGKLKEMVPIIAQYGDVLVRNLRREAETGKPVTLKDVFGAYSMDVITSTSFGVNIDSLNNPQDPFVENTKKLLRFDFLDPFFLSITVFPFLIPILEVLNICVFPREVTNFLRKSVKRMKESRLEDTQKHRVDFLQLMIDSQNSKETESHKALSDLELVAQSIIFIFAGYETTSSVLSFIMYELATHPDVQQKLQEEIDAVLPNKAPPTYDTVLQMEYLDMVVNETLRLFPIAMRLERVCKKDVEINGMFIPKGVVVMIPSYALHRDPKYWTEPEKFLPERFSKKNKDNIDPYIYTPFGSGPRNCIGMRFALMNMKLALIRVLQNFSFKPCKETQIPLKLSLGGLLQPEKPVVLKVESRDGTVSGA
How it was run: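 20 nM human CYP3A4 with 25 uM Luciferin-PPXE (at KM) in 200 mM KPO4, preincubated 10 min with compound; NADPH regeneration started a 60 min RT reaction. Luciferin detected by luminescence, normalized to 57 uM ketoconazole as full inhibition.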

SMILES	activity change, negative = inhibition	Potency
O=C1c2ccccc2C(O)(O)[C@@]1(O)[C@]1(O)C(=O)c2ccccc2C1(O)O	11.5% [at 11.4 µM]	
Cc1cccc(CNc2ncnc3ccc(-c4ccc(C(=O)N(C)C)cc4)cc23)c1		2 µM (active)
C[N+](C)([O-])CCC=C1c2ccccc2CCc2ccccc21		1.26 µM (active)
COCCn1c(=O)c(CCc2ccccc2)nc2cnc(Oc3cccc(Cl)c3)nc21		0.794 µM (active)
